Measurements as given in PubChem BioAssay (EPA / NIEHS).
Calls of active or inactive are those of the source. How the source made its calls: active means hit-call score of the fitted dose curve at least 0.9, where 1 is the maximum; inactive means score below 0.9.

assay: CCTE_Shafer_MEA_dev_interburst_interval_mean: CCTE's Neural Network Formation Assay for Mean Interburst Interval, Shafer Lab (AID 2284046)
Experimental: CCTE_Shafer_MEA_dev assay is conducted using Axion Biosystems 48 well microelectrode array (MEA) plates and Maestro recording system. Each well of the MEA plate contains a grid of 16 microelectrodes embedded in the culture surface. Electrically active cells, such as neurons, can be cultured over the electrodes, and electrical activity in these cells can be recorded extracellularly. The spontaneous firing of neurons is captured from each electrode on a microsecond timescale providing both temporally and spatially precise data. […] The CCTE_Shafer_MEA_dev assay uses primary cultures of rat cortical neurons. Recordings are made on days post-plating 5, 7, 9 and 12. As these cultures mature over time, neural networks develop functional activity and form cohesive networks in which electrical activity can be highly coordinated. CCTE_Shafer_MEA_dev_interburst_interval_mean is 1 of 19 assay components of the CCTE_Shafer_MEA_dev assay. It measures the average time interval between consecutive single-electrode bursts (temporally-clustered groups of action potential firing) during a recording in a microelectrode array (MEA) using Axion Biosystems Maestro 768 channel amplifier with the AxIS adaptive spike detector. The mean inter-burst interval is averaged across the actively bursting electrodes to report a well-mean value. To collapse across multiple recordings made on days post-plating 5, 7, 9 and 12, the trapezoidal area-under-the-curve of the component is calculated.Data from the assay component CCTE_Shafer_MEA_dev_interburst_interval_mean was analyzed into 1 assay endpoint. This assay endpoint, CCTE_Shafer_MEA_dev_interburst_interval_mean, was analyzed in the negative analysis fitting direction relative to DMSO as the negative control and baseline of activity. Using a type of functional reporter, gain or loss-of-signal activity can be used to understand electrical activity.
On the day prior to culture, each well was coated thoroughly with 150 uL of 0.05% polyethyleneimine (PEI, Sigma Cat P3143) in 50 mM HEPES (Sigma Cat H7523) at a pH of 8. The plate was incubated at 37C for one hour. PEI was rinsed out with 500 uL of sterile water three times. Plates were stored at 4C until the day of culture. This culture was plated at a seeding density of 1.5 x 10^5 cells/well on a 48-well MEA plate, prepared as described above. Cells were administered via a 25 uL media/laminin ([…]; Sigma Cat L2020-1MG) drop directly onto the microelectrode array, as adding the cells with the laminin results in better attachment than pre-coating with laminin. After 2 hours, an additional 475 uL of cortical media was added and the cells returned to the incubator. Exposure starts at day 0 of plating and is continued over twelve days of network development until the experiment is terminated. Cells are fed with fresh medium on DIV 5 and 9, following the recordings on those days. The entire volume of media in the well is exchanged and any vehicle or compound treatment is renewed. Complete details are found in OP-NHEERL/ISTD/SBB/TJS/2015-03-r0 (available on request, email shafer.tim@epa.gov). Measurement of the electrical activity is non-invasive, and recordings can be made from the same plate over multiple different days of the culture. In cortical neurons, this allows for the measurement of extracellular action potentials over the period during which networks form in the MEA plate.

Compound | AC50 | outcome
NC(=O)c1ccc(N)nc1 | 3.16 µM (active) | –
FC(F)OCC(F)(F)C(F)(F)F | – | inactive
CC1(C)[C@H](C(=O)O[C@H](C#N)c2cccc(Oc3ccccc3)c2)[C@@H]1/C=C(\Cl)C(F)(F)F | – | inactive
OC(Cc1ccccc1Cl)(Cn1[nH]cnc1=S)C1(Cl)CC1 (stereo not given) | 82.5 µM (active) | –
O=S(=O)(F)C(F)(F)C(F)(F)C(F)(F)C(F)(F)F | – | inactive
Cc1ccccc1OP(=O)(Oc1ccccc1C)Oc1ccccc1C | 15 µM (active) | –
C=CCOC(F)(C(F)(F)F)C(F)(F)F | – | inactive
CC(C)[C@@H](Nc1ccc(C(F)(F)F)cc1Cl)C(=O)OC(C#N)c1cccc(Oc2ccccc2)c1 (stereo not given in full) | – | inactive
Cc1cc(C(F)(C(F)(F)F)C(F)(F)F)ccc1NC(=O)c1cccc(I)c1C(=O)NC(C)(C)CS(C)(=O)=O | 6.7 µM (active) | –
CS(=O)(=O)c1ccc(C(=O)C2C(=O)CCCC2=O)c(Cl)c1COCC(F)(F)F | – | inactive
CNC(=O)CSP(=O)(OC)OC | – | inactive
CCOCn1c(-c2ccc(Cl)cc2)c(C#N)c(Br)c1C(F)(F)F | 6.29 µM (active) | –
C=CC(F)(C(F)(F)F)C(F)(F)C(F)(F)F (stereo not given) | – | inactive
CC(=O)C(F)(F)C(F)(F)F | – | inactive
CC(F)(F)CC(F)(F)F | – | inactive
